Experimental data: PubChem BioAssay
Several values for one entry are separate records, joined by “and”; a condition that tells them apart may be missing. Equal entries are not always repeated. Inconclusive results are not listed. Activity calls are given as the source filed them.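 How the source made its calls, unless noted: active means normalized viability below 100% at a tested concentration; inactive means the rest.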

What was measured:
[1] = viability loss in pontine glioma line – cell-based, SU-DIPG-XVII, MIPE5.0, CellTiter-Glo, qHTS, dose response (AID 1347060; cut-off not given, nearly all actives have AC50 up to about 26 µM;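 on AC50: cells exposed to compound for 48 hours before viability readout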); conditions: CellTiter-Glo ATP luminescence
[2] = viability loss in pontine glioma line – cell-based, SU-DIPG-XIII, MIPE4.0, CellTiter-Glo, qHTS, dose response (AID 1347061; cut-off not given, nearly all actives have AC50 up to about 37 µM;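 further: cells exposed to compound for 48 hours before readout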); conditions: CellTiter-Glo ATP luminescence
[3] = viability loss in pontine glioma line – cell-based, SU-DIPG-IV, MIPE4.0, CellTiter-Glo, qHTS, dose response (AID 1347063; cut-off not given, nearly all actives have AC50 up to about 30 µM;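 further: compound exposure lasted 48 hours before the viability readout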); conditions: CellTiter-Glo ATP luminescence
[4] = viability loss in pontine glioma line – cell-based, SU-DIPG-XXV, MIPE5.0, CellTiter-Glo, qHTS, dose response (AID 1347065; cut-off not given, nearly all actives have AC50 up to about 26 µM;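 further: cells exposed to compound for 48 hours before ATP readout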); conditions: CellTiter-Glo ATP luminescence
[5] = compounds altering HSF1 focus formation in cells – imaging, Selleck Cancer Library (AID 1347162; in the data active means plate-normalised HSF1 focus index below about 0.46); conditions: human cells, HSF1 nuclear foci imaging, at 10 µM; SSMD: measured here: HSF1 foci SSMD mean; cell count: measured here: cell number; plate-normalised HSF1 focus index: stronger effect = lower value
[6] = drug combination growth inhibition, ovarian cancer – cell-based, oncology-focused library, rucaparib conditional, profiling panel (AID 1508598); conditions: patient-derived ovarian cancer cells, CellTiter-Glo viability, 144 h, stronger effect = lower value
[7] = growth inhibition, single agent or in combination, cell-based, chromothripsis tumors, cisplatin or BGB combos (AID 1671449; in the data active means inhibition above about 80%;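 further: cells exposed for 96 hours; 0% = vehicle DMSO and 100% = killing by high DMSO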); conditions: LFS_MB_P medulloblastoma cells
[8] = growth inhibition, single agent and combos, cell-based, chromothripsis tumors, cisplatin or BGB combos (AID 1671450; in the data active means inhibition above about 80%;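 further: cells exposed to compound for four days; 0% = vehicle DMSO and 100% = cell killing by high DMSO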); conditions: HDN33 neuroblastoma cells, stronger effect = higher value
[9] = growth inhibition, single agents and combos, ICB984, cell-based, cisplatin or BGB combos, synergistic combos for chromothripsis tumors (AID 1671451; call rule not given here;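 further: cells exposed for 96 hours before readout; 0% = vehicle DMSO and 100% = killing by high DMSO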); conditions: ICB984 medulloblastoma cells, drug combinations, stronger effect = higher value
[10] = growth inhibition, single agents and combos, HTB85, cell-based, BGB or cisplatin IC20 combos, synergistic combos for chromothripsis tumors (AID 1671453; in the data active means inhibition above about 80%;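 further: cells exposed for 96 hours before readout; 0% = vehicle DMSO and 100% = high DMSO killing control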); conditions: HTB85 osteosarcoma cells, drug combinations, stronger effect = higher value
[11] = growth inhibition, MDA-MB-436, cell-based, BGB or cisplatin combos, synergistic combos for chromothripsis tumors (AID 1671458; call rule not given here;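 further: cells exposed for 96 hours; 0% = vehicle DMSO and 100% = killing by high DMSO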); conditions: MDA-MB-436 breast carcinoma growth inhibition, drug combinations, stronger effect = higher value
[12] = BT084 cell growth, single and combined drugs, ICGC_MB145, cisplatin and BGB IC40 combos (AID 1671461; in the data active means inhibition above about 80%;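 further: cells exposed to drugs for 96 hours; 0% = vehicle DMSO and 100% = high DMSO full killing control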); conditions: BT084 medulloblastoma cells, drug combinations, stronger effect = higher value
[13] = RCMB18 cell growth, single agent and combined, cisplatin and BGB IC40 combos (AID 1671462; in the data active means inhibition above about 80%;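 further: cells exposed to compound for four days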); conditions: RCMB18 medulloblastoma cells, stronger effect = higher value
[14] = viability loss in pontine glioma line – cell-based, SU-DIPG-XIII, MIPE5.0, CellTiter-Glo, qHTS, dose response (AID 1347064; cut-off not given, nearly all actives have AC50 up to about 23 µM;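 on AC50: cells exposed to compound for 48 hours before the viability read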); conditions: CellTiter-Glo ATP luminescence
[15] = JHH-DIPG-1 glioma cell viability, MIPE5.0 library, CellTiter-Glo luminescence, qHTS (AID 1347067; cut-off not given, nearly all actives have AC50 up to about 26 µM;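 further: cells exposed to compound for 48 hours before readout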); conditions: JHH-DIPG-1 glioma viability, CellTiter-Glo ATP luminescence
[16] = growth inhibition of DIPG cells – cell-based, MIPE4.0 library, CellTiter-Glo luminescence, qHTS (AID 1347066; cut-off not given, nearly all actives have AC50 up to about 30 µM;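 further: cells exposed to compound for 48 hours before readout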); conditions: SU-DIPG-VI viability, CellTiter-Glo ATP luminescence
[17] = growth inhibition of DIPG cells – cell-based, MIPE5.0 library, qHTS (AID 1347068; cut-off not given, nearly all actives have IC50 up to about 30 µM); conditions: SU-DIPG-XXV viability

C[C@@H]1CN(CC(=O)Nc2ccc3c(c2)Cc2cccc(-c4cc(=O)cc(N5CCOCC5)o4)c2S3)C[C@H](C)O1
AC50 [1]: 23.5 µM (active)
outcome [2]: inactive
AC50 [3]: 13.2 µM (active)
AC50 [4]: 18.6 µM (active)
SSMD [5]: 2.96
cell count [5]: 6620
plate-normalised HSF1 focus index [5]: 1.15 (inactive)
viability ([6]; at 0.000305 µM, OCI-C5x cells, with rucaparib 10 µM, 100% = cells with rucaparib alone): 106% (inactive)
viability ([6]; at 0.000305 µM, OCI-C5x cells, without rucaparib): 116% (inactive)
viability ([6]; at 0.000305 µM, OCI-P5x cells, with rucaparib 20 µM, 100% = cells with rucaparib alone): 111% (inactive)
viability ([6]; at 0.000305 µM, OCI-P5x cells, without rucaparib): 119% (inactive)
viability ([6]; at 0.00122 µM, OCI-C5x cells, with rucaparib 10 µM, 100% = cells with rucaparib alone): 108% (inactive)
viability ([6]; at 0.00122 µM, OCI-C5x cells, without rucaparib): 123% (inactive)
viability ([6]; at 0.00122 µM, OCI-P5x cells, with rucaparib 20 µM, 100% = cells with rucaparib alone): 108% (inactive)
viability ([6]; at 0.00122 µM, OCI-P5x cells, without rucaparib): 121% (inactive)
viability ([6]; at 0.00488 µM, OCI-C5x cells, with rucaparib 10 µM, 100% = cells with rucaparib alone): 112% (inactive)
viability ([6]; at 0.00488 µM, OCI-C5x cells, without rucaparib): 129% (inactive)
viability ([6]; at 0.00488 µM, OCI-P5x cells, with rucaparib 20 µM, 100% = cells with rucaparib alone): 108% (inactive)
viability ([6]; at 0.00488 µM, OCI-P5x cells, without rucaparib): 108% (inactive)
viability ([6]; at 0.0195 µM, OCI-C5x cells, with rucaparib 10 µM, 100% = cells with rucaparib alone): 113% (inactive)
viability ([6]; at 0.0195 µM, OCI-C5x cells, without rucaparib): 128% (inactive)
viability ([6]; at 0.0195 µM, OCI-P5x cells, with rucaparib 20 µM, 100% = cells with rucaparib alone): 104% (inactive)
viability ([6]; at 0.0195 µM, OCI-P5x cells, without rucaparib): 108% (inactive)
viability ([6]; at 0.0781 µM, OCI-C5x cells, with rucaparib 10 µM, 100% = cells with rucaparib alone): 110% (inactive)
viability ([6]; at 0.0781 µM, OCI-C5x cells, without rucaparib): 127% (inactive)
viability ([6]; at 0.0781 µM, OCI-P5x cells, with rucaparib 20 µM, 100% = cells with rucaparib alone): 107% (inactive)
viability ([6]; at 0.0781 µM, OCI-P5x cells, without rucaparib): 109% (inactive)
viability ([6]; at 0.313 µM, OCI-C5x cells, with rucaparib 10 µM, 100% = cells with rucaparib alone): 106% (inactive)
viability ([6]; at 0.313 µM, OCI-C5x cells, without rucaparib): 132% (inactive)
viability ([6]; at 0.313 µM, OCI-P5x cells, with rucaparib 20 µM, 100% = cells with rucaparib alone): 102% (inactive)
viability ([6]; at 0.313 µM, OCI-P5x cells, without rucaparib): 98.9% (active)
viability ([6]; at 1.25 µM, OCI-C5x cells, with rucaparib 10 µM, 100% = cells with rucaparib alone): 101% (inactive)
viability ([6]; at 1.25 µM, OCI-C5x cells, without rucaparib): 138% (inactive)
viability ([6]; at 1.25 µM, OCI-P5x cells, with rucaparib 20 µM, 100% = cells with rucaparib alone): 91.6% (active)
viability ([6]; at 1.25 µM, OCI-P5x cells, without rucaparib): 93.8% (active)
viability ([6]; at 5 µM, OCI-C5x cells, with rucaparib 10 µM, 100% = cells with rucaparib alone): 106% (inactive)
viability ([6]; at 5 µM, OCI-C5x cells, without rucaparib): 132% (inactive)
viability ([6]; at 5 µM, OCI-P5x cells, with rucaparib 20 µM, 100% = cells with rucaparib alone): 76.3% (active)
viability ([6]; at 5 µM, OCI-P5x cells, without rucaparib): 81.8% (active)
inhibition ([7]; at 0.5 µM, stronger effect = higher value): -5.76% (inactive) and -8.68% (inactive)
inhibition ([7]; measured here: combination with BGB IC20, at 0.005 µM): 12.1% and -26.9%
inhibition ([7]; measured here: combination with BGB IC40, at 0.005 µM): 76.1% and -29.5%
inhibition ([7]; measured here: combination with BGB IC40, at 0.05 µM): -11.7% and -51.5%
inhibition ([7]; measured here: combination with cisplatin, at 0.5 µM, stronger effect = higher value): 39.6% and -32.3%
inhibition ([7]; measured here: combination with cisplatin, at 5 µM, stronger effect = higher value): -23.3% and -90%
inhibition ([8]; BGB combo, at 5 µM): 2.05% and 13.3%
inhibition ([8]; at 0.5 µM): -17.5% (inactive) and -12.8% (inactive)
inhibition ([8]; cisplatin combo, at 5 µM): -12.4% and 5.9%
inhibition ([8]; measured here: with BGB IC20 combination, at 0.5 µM): -16.8% and -1.93%
inhibition ([8]; measured here: with cisplatin IC20 combination, at 0.5 µM): -12.5% and -11.1%
inhibition ([8]; single agent, at 5 µM): -33.9% and 16.4%
inhibition ([9]; BGB IC20 combo, at 0.005 µM): 4.72% and 10.1%
inhibition ([9]; BGB IC40 combo, at 0.005 µM): -39.9% and -9.84%
inhibition ([9]; BGB IC40 combo, at 0.05 µM): 3.85% and -15.8%
inhibition ([9]; at 0.5 µM): -19.3% (inactive) and -37.2% (inactive)
inhibition ([9]; cisplatin combo, at 0.05 µM): -0.996% and -20%
inhibition ([9]; cisplatin combo, at 0.5 µM): -20.2% and -42.2%
inhibition ([9]; cisplatin combo, at 5 µM): 2.43% and -58.6%
inhibition ([9]; measured here: 5 uM single agent, at 5 µM): -28.1% and -5.43%
inhibition ([10]; at 0.5 µM): -24.8% (inactive) and -13.9% (inactive)
inhibition ([10]; measured here: with BGB IC20, at 0.5 µM): -22.3% and -11.4%
inhibition ([10]; measured here: with BGB IC20, at 5 µM): -3.78% and 16.9%
inhibition ([10]; measured here: with cisplatin IC20, at 0.5 µM): -22.4% and -22.3%
inhibition ([10]; measured here: with cisplatin IC20, at 5 µM): 1.95% and -37.3%
inhibition ([10]; single agent, at 5 µM): -2.38% and 8.59%
inhibition ([11]; at 0.5 µM): -6.48% (inactive) and -14.8% (inactive)
inhibition ([11]; measured here: BGB combination, at 0.5 µM): -1.79% and -20.6%
inhibition ([11]; measured here: BGB combination, at 5 µM): 17.7% and 3.62%
inhibition ([11]; measured here: cisplatin combination, at 0.5 µM): -20.7% and -21.7%
inhibition ([11]; measured here: cisplatin combination, at 5 µM): 7.96% and -7.31%
inhibition ([12]; at 0.5 µM): -1.92% (inactive) and -6.86% (inactive)
inhibition ([12]; cisplatin combination, at 0.5 µM): -3.42% and -23.5%
inhibition ([12]; cisplatin combination, at 5 µM): -136% and -3.01%
inhibition ([12]; measured here: BGB IC40 combination 0.05 uM, at 0.05 µM): -6.42% and -21%
inhibition ([12]; single agent, at 5 µM): 4.22% and -18.6%
inhibition ([13]; at 0.5 µM): 1.57% (inactive) and -21.5% (inactive)
inhibition ([13]; cisplatin combo, at 5 µM): -0.721% and -71.8%
inhibition ([13]; measured here: BGB IC40 combination, at 0.05 µM): 9.68% and -19.2%
inhibition ([13]; measured here: combination with cisplatin, at 0.5 µM): -13.6% and -9.04%
inhibition ([13]; single agent, at 5 µM): 36.4% and -12.2%

COc1cc2ncnc(Nc3cccc(Br)c3)c2cc1OC
AC50 [1]: 2.09 µM (active)
outcome [2]: inactive
AC50 [14]: 14.8 µM (active)
AC50 [4]: 16.6 µM (active)
AC50 [15]: 20.9 µM (active)
SSMD [5]: 2.47
cell count [5]: 7590
plate-normalised HSF1 focus index [5]: 1.15 (inactive)

CC(=O)OC1C(C)OC(Oc2c(-c3ccc(O)cc3)oc3cc(O)cc(O)c3c2=O)C(O)C1OC(C)=O (stereo not given)
outcome [1]: inactive
outcome [2]: inactive
AC50 [3]: 20.9 µM (active)

O=C(Nc1ccc(Oc2ccnc3[nH]ccc23)c(F)c1)c1cccn(-c2ccc(F)cc2)c1=O
outcome [1]: inactive
outcome [2]: inactive
outcome [14]: inactive
outcome [4]: inactive
outcome [16]: inactive
outcome [15]: inactive
outcome [17]: inactive

COc1ccc(-c2oc3c(CC=C(C)C)c(OC4O[C@H](CO)[C@@H](O)[C@H](O)[C@H]4O)cc(O)c3c(=O)c2OC2O[C@@H](C)[C@H](O)[C@@H](O)[C@H]2O)cc1 (stereo not given in full)
outcome [1]: inactive
outcome [2]: inactive
AC50 [3]: 14.8 µM (active)
outcome [4]: inactive
AC50 [16]: 14.8 µM (active)
outcome [15]: inactive
outcome [17]: inactive
